# Compounds with a hit are over-represented: about 6.7% of the library has one in this group of screens.
# C diff HTS: C. difficile growth inhibitors, primary screen, HTS; 0.25% of 86,000 active; growth activity, negative = inhibition, % at 16 µg/mL (by protocol); Clostridium difficile clinical isolate growth, OD600, 24 h; active compounds read low;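 active = mean growth activity at or below -80% and every replicate also at or below -80%; inconclusive = mean at or below -80% but some replicate above -80%; inactive = mean growth activity above -80%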;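 also: 0% = DMSO wells and -100% = levofloxacin 16 µg/mL wells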
# Tcruzi prolif: T. cruzi intracellular proliferation inhibitors, primary screen, cell-based, beta-gal Tulahuen parasites, NIH3T3 host, luminescence; T. cruzi beta-gal in NIH3T3, GalScreen luminescence, 90 h; 5.9% of 77,000 active; inhibition, % at 8.34 µM;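 active = mean inhibition above about 93%, with at least 55% of replicates each passing it, limit read from the data, passing the limit was not always enough; inconclusive = only one of those two conditions holds; inactive = neither condition holds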
# Pf Dd2 growth: P. falciparum Dd2 growth inhibitors, primary screen, SYBR Green fluorescence, single dose replicates; 72 h; active compounds read low; activity change, % at 10 µM; 2.3% of 94,000 active; in the data active = activity change below about -80%; inconclusive = no clear call, values can overlap the other calls
# The depositor's hits bear a star; ? = inconclusive; . = no result given; ! = a repeat was not active.
SMILES,C diff HTS,Tcruzi prolif,Pf Dd2 growth
C[C@@H]1CCCCO[C@@H](CN(C)S(=O)(=O)c2ccc(F)cc2)[C@@H](C)CN([C@@H](C)CO)C(=O)c2cc(NC(=O)Nc3cccc4ccccc34)ccc2O1,4,61,-84*
Cc1ccc(S(=O)(=O)N2C[C@@H](O)COC[C@H]3O[C@H](CC(=O)NCc4ccc(Cl)c(Cl)c4)CC[C@@H]32)cc1,.,58,-3
CCCNC(=O)N(C)C[C@H]1Oc2cc(-c3cccnc3)ccc2S(=O)(=O)N([C@@H](C)CO)C[C@H]1C,0,-28,15
COc1ccc(CN(C)C[C@@H]2OCc3cn(nn3)CCCC(=O)N([C@H](C)CO)C[C@H]2C)cc1,3,-31,-81*
CC(C)(C)[S@@](=O)N1Cc2cc(C(=O)NCCN3CCCC3)nc(-c3cccc(-c4ccc(C#N)cc4)c3)c2[C@H]1CCO,.,33,-77
Cc1ccccc1S(=O)(=O)N1CC[C@H]2[C@H](CO)Nc3ccc(-c4ccc(F)cc4)cc3[C@H]21,47,25,14
O=C(C[C@H]1CC[C@@H]2[C@H](COC[C@H](O)CN2C(=O)Nc2cccc(Cl)c2)O1)N1CCCCC1,31,-62,2
COCC#Cc1ccc2c(c1)O[C@H](CN(C)Cc1ccc(F)cc1)[C@@H](C)CN([C@H](C)CO)S2(=O)=O,-2,85,-61
CCCNC(=O)N1CC2(C1)[C@@H](c1ccccc1)[C@@H](CO)N2CC1CC1,5,.,21
Cc1ccccc1-c1ccc([C@H]2[C@H]3CN(C(=O)c4cccnc4)CCCCN3[C@H]2CO)cc1,-3,36,25
COC(=O)C[C@H]1C[C@@H]2c3cc(NS(=O)(=O)c4ccc(OC)cc4)ccc3O[C@@H]2[C@@H](CO)O1,-2,-3,-10
C[C@@H]1CN([C@H](C)CO)C(=O)c2cc(NC(=O)NC3CCCCC3)ccc2O[C@@H]1CN(C)Cc1ccc(-c2ccccc2)cc1,-1,48,14
Cc1ccccc1S(=O)(=O)NCC[C@H]1CC[C@H](NC(=O)C2CCCCC2)[C@@H](CO)O1,3,-60,-6
CCCNC(=O)N1CC2(CN(S(=O)(=O)CC)C2)c2c(n(C)c3cc(OC)ccc23)[C@@H]1CO,11,.,-22
C[C@@H]1CN([C@H](C)CO)C(=O)c2cc(NC(=O)Nc3ccc4c(c3)OCO4)ccc2O[C@@H](C)CCCCO[C@@H]1CN(C)S(=O)(=O)c1cccs1,10,64,-92*
CN(C)C(=O)c1ccc(-c2ccc([C@@H]3[C@@H](CO)N4CCCCN(C(=O)C5CCC5)C[C@H]34)cc2)cc1,-5,49,6
C[C@@H]1CCCCO[C@H](CN(C)Cc2ccc(C(F)(F)F)cc2)[C@H](C)CN([C@H](C)CO)C(=O)c2cc(NC(=O)Nc3ccc4c(c3)OCO4)ccc2O1,.,90,-72
Cc1noc(C)c1NC(=O)N(C)C[C@@H]1Oc2ccc(NC(=O)CCCCCC(=O)Nc3ccccc3N)cc2CC(=O)N([C@H](C)CO)C[C@@H]1C,-4,16,18
C/C=C/[C@@H](CC(=O)N1Cc2ccccc2C[C@H]1CO)[Si](C)(C)c1ccc(OC)cc1,-10,.,.
C[C@@H]1CN([C@H](C)CO)C(=O)c2cc(NC(=O)Nc3ccccc3)ccc2O[C@@H](C)CCCCO[C@@H]1CN(C)C(=O)Cc1ccccc1,.,-6,-75
C[C@@H]1CCCCO[C@H](CN(C)C)[C@@H](C)CN([C@H](C)CO)C(=O)c2cc(NC(=O)Nc3ccccc3)ccc2O1,3,0,8
COc1ccc(NC(=O)N2CCCCN3[C@H](CO)[C@H](c4ccc(C#Cc5ccccc5)cc4)[C@@H]3C2)cc1,-15,62,-84*
C[C@H]1CCCCO[C@@H](CN(C)C(=O)Nc2ccc3c(c2)OCO3)[C@@H](C)CN([C@@H](C)CO)C(=O)c2cc(NC(=O)C3CCCCC3)ccc2O1,-3,77,-76
C[C@@H]1CN([C@H](C)CO)C(=O)CCCn2nncc2CO[C@@H]1CN(C)Cc1ccc2cccnc2c1,.,-1,-6
O=C(c1cnccn1)N1CC(=O)N2[C@@H](CO)[C@@H](c3ccc(C#CCc4ccccc4)cc3)[C@@H]2C1,-10,.,-83*
SMILES,C diff HTS,Tcruzi prolif,Pf Dd2 growth
Cc1cccc(-c2ccc(C3[C@@H]4CN(C(=O)Nc5ccc(F)cc5)C[C@H]3N4)cc2)c1 (stereo partly drawn),-91*!,.,-13
C[C@H](CO)N1C[C@H](C)[C@H](CN(C)C(=O)C2CCCCC2)Oc2cc(C#CCN(C)C)ccc2S1(=O)=O,2,.,-20
O=C(Nc1ccccc1F)N1CCCCN2[C@H](CO)[C@@H](c3ccc(C4=CCCC4)cc3)[C@@H]2C1,6,79,9
C[C@H]1CN([C@@H](C)CO)C(=O)c2cccc(NC(=O)c3ccc(-c4nccs4)cc3)c2O[C@H]1CN(C)Cc1ccc(Oc2ccccc2)cc1,.,1,-35
CCCC#Cc1ccc([C@H]2[C@@H](CO)N(C(=O)C3CCCCC3)[C@H]2C#N)cc1,-5,92,-86*
COc1ccc2c3c([nH]c2c1)[C@@H](CO)N(Cc1nccs1)CC31CN(C(=O)C2CCOCC2)C1,-3,.,-68
COc1ccccc1NC(=O)N1CCCCN2[C@H](C1)[C@H](c1ccc(-c3cccc(C)c3)cc1)[C@@H]2CO,29,92,-6
CCCN(C)C[C@@H]1Oc2cc(-c3cncnc3)ccc2S(=O)(=O)N([C@@H](C)CO)C[C@@H]1C,2,.,-16
C[C@@H]1CN([C@@H](C)CO)C(=O)Cc2cc(NC(=O)NC3CCCCC3)ccc2O[C@H]1CN(C)C(=O)Nc1cccc2ccccc12,-14,3,-92*
C[C@H]1CN([C@@H](C)CO)C(=O)c2cc(/C=C/c3ccccc3)cnc2O[C@H]1CN(C)S(=O)(=O)c1ccccc1F,-4,41,-41
COc1ccc(NC(=O)Nc2ccc3c(c2)CC(=O)N([C@@H](C)CO)C[C@H](C)[C@@H](CN(C)C(=O)Nc2ccc(F)cc2)O3)cc1,-4,41,-85*
COc1ccc(NC(=O)Nc2ccc3c(c2)CC(=O)N([C@@H](C)CO)C[C@@H](C)[C@@H](CN(C)CC2CCCCC2)O3)cc1,-11,50,-29
CCc1nc(N2[C@H](C#N)[C@H](c3ccccc3-c3ccccc3F)[C@@H]2CO)sc1C,1,.,-81*
C[C@@H]1CN([C@@H](C)CO)C(=O)c2cccc(NC(=O)Nc3ccc4c(c3)OCO4)c2O[C@@H]1CN(C)C(=O)Nc1ccc2c(c1)OCO2,-4,-3,-90*
COc1ccc(S(=O)(=O)N(C)C[C@H]2OCCCC[C@@H](C)Oc3ccc(NC(=O)Nc4ccc5c(c4)OCO5)cc3C(=O)N([C@@H](C)CO)C[C@H]2C)cc1,-3,89,-85*
CCCNC(=O)C[C@H]1CC[C@H]2[C@@H](COC[C@@H](O)CN2Cc2ccccc2F)O1,0,-45,20
C[C@@H]1CN([C@H](C)CO)C(=O)c2cc(NC(=O)Nc3cccc4ccccc34)ccc2O[C@@H](C)CCCCO[C@@H]1CN(C)S(=O)(=O)c1cccs1,.,15,-88*
C[C@@H]1CCCCO[C@H](CN(C)Cc2ccc(C(=O)Nc3ccccc3N)cc2)[C@@H](C)CN([C@H](C)CO)C(=O)c2cc(NS(=O)(=O)c3ccccc3)ccc2O1,-1,.,-89*

# Screening data (PubChem BioAssay)
